According to PubChem BioAssay (NCI):
“And” between values parts separate entries of the source, which are not always exact repeats. Equal entries are not always repeated. About 79,000 compounds went through this panel and 15% of them were active in at least one assay; those are over-represented in the sample as a whole. Some structures have more than one record in an assay (separate samples or runs), and their calls can disagree. The source made the active and inactive calls. Rule as the data show it: active = growth inhibition above about 70%; inactive = the rest.

What was measured:
[1] = NCI Yeast Anticancer Drug Screen. Data for the wt1 strain (AID 149);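 also: 0% = growth of vehicle-treated wt1 cultures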; details: S. cerevisiae wt1 strain (SPY 50644) growth inhibition, stronger effect = higher value
In short: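 Using yeast strain wt1, compound-induced growth inhibition was determined against vehicle-treated cultures.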

[2] = NCI Yeast Anticancer Drug Screen. Data for the rad50EPP+ strain (AID 151);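 also: 0% = growth of vehicle-treated control cultures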; details: S. cerevisiae rad50 mutant strain, stronger effect = higher value
In short: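 Measured: growth inhibition of rad50EPP+ yeast. Reference: vehicle-treated controls. Screen uses strains with defined genetic alterations in DNA damage repair or cell cycle control.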

[3] = NCI Yeast Anticancer Drug Screen. Data for the rad50 strain (AID 155);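 also: 0% = growth of vehicle-only cultures of the same strain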; details: S. cerevisiae rad50 strain growth inhibition, stronger effect = higher value
In short: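 Relative growth inhibition (compound vs vehicle) was measured in yeast with a defined repair-gene alteration.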

[4] = NCI Yeast Anticancer Drug Screen. Data for the mec2-1 strain (AID 157); details: S. cerevisiae mec2-1 strain, stronger effect = higher value
In short: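 Compounds were applied to mec2-1 yeast cells. Their growth was then compared with that of vehicle-treated cultures to give growth inhibition.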

[5] = NCI Yeast Anticancer Drug Screen. Data for the rad14 strain (AID 159);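 also: 0% = growth of vehicle-treated control cultures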; details: S. cerevisiae rad14 strain growth inhibition, stronger effect = higher value
In short: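 Screen for anticancer potential: a yeast strain altered in DNA damage repair is grown with compound, and reduced growth is quantified against vehicle controls.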

[6] = NCI Yeast Anticancer Drug Screen. Data for the sgs1 mgt1 strain (AID 161);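 also: 0% = growth of cultures given vehicle only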; details: S. cerevisiae sgs1 mgt1 strain, stronger effect = higher value
In short: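 Percent growth inhibition was derived by comparing compound-exposed mutant yeast with vehicle-exposed cultures. The strain carries alterations in DNA damage repair.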

[7] = NCI Yeast Anticancer Drug Screen. Data for the cln2 rad14 strain (AID 165);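 also: 0% = growth equal to vehicle treated cultures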; details: S. cerevisiae cln2 rad14 strain, stronger effect = higher value
In short: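 Strain: cln2 rad14 yeast, altered in cell cycle control and DNA damage repair. Read-out: growth inhibition vs vehicle.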

[8] = NCI Yeast Anticancer Drug Screen. Data for the bub3 strain (AID 167); details: S. cerevisiae bub3 mutant strain, stronger effect = higher value
In short: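 Screening used yeast with an engineered genetic alteration affecting cell cycle control. Compound-exposed cultures were compared with vehicle cultures, and reduced growth was taken as inhibition.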

[9] = NCI Yeast Anticancer Drug Screen. Data for the wt2 strain (AID 169);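 also: 0% = growth of vehicle-treated yeast cultures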; details: S. cerevisiae wt2 strain growth inhibition, stronger effect = higher value
In short: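 Growth of compound-treated yeast is measured and expressed as inhibition relative to vehicle-only controls.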

[10] = NCI Yeast Anticancer Drug Screen. Data for the mlh1 strain (AID 171);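 also: 0% = growth of vehicle-treated control cultures of the same strain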; details: S. cerevisiae mlh1 strain growth inhibition, stronger effect = higher value
In short: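 Test agents were incubated with yeast bearing a defined DNA damage repair or cell cycle control alteration; values are growth inhibition normalised to vehicle-treated cultures.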

[11] = NCI Yeast Anticancer Drug Screen. Data for the sgs1 strain (AID 173);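 also: 0% = growth of vehicle-only control cultures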; details: S. cerevisiae sgs1 mutant, stronger effect = higher value
In short: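 Strain with an altered DNA repair or cell cycle pathway exposed to compound. Growth then measured. Value = inhibition versus vehicle control.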

[12] = NCI Yeast Anticancer Drug Screen. Data for the mlh1 rad18 strain (AID 175); details: S. cerevisiae mlh1 rad18 strain growth inhibition, stronger effect = higher value
In short: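 A repair-deficient yeast strain is exposed to test compound, and growth is scored relative to vehicle-treated controls.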

[13] = NCI Yeast Anticancer Drug Screen. Data for the rad18 strain (AID 177); details: S. cerevisiae rad18 mutant growth inhibition, stronger effect = higher value
In short: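 DNA-repair-defective yeast; compound treatment; growth inhibition scored against vehicle.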

[14] = NCI Yeast Anticancer Drug Screen. Data for the CLN2oe strain (AID 163);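 also: 0% = growth of vehicle-only control cultures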; details: S. cerevisiae CLN2oe strain, stronger effect = higher value
In short: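 Cells of an engineered yeast line with disturbed cell-cycle regulation are treated with compound. Inhibition of growth is then calculated relative to the vehicle-treated reference.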

[15] = at 5.0 µM (retest, dose inferred, filed as 0.5)
[16] = at 50.0 µM (retest, dose inferred, filed as 5.0)

Measured: growth inhibition

CN(C)c1ccc(C(c2ccc(Cl)cc2)c2ccc(N(C)C)cc2)cc1
inactive: [1]; at 1.2 µM 0% | [1]; at 3.7 µM 53% | [1]; at 11.0 µM 28% | [2]; at 1.2 µM 3% | [2]; at 3.7 µM 10% | [2]; at 11.0 µM 6% | [2]; at 33.0 µM -2% | [2]; at 100.0 µM 14% | [3]; at 1.2 µM 64% | [4]; at 1.2 µM 31% | [9]; at 1.2 µM -2% | [9]; at 3.7 µM 13% | [9]; at 11.0 µM 17% | [10]; at 1.2 µM 9% | [11]; at 1.2 µM 24%
-52% (inactive) and 97% (active): [7]; [15]
active: [1]; at 33.0 µM 73% | [1]; at 100.0 µM 86% | [3]; at 3.7 µM 97% | [3]; [15] 91% and 98% | [3]; at 11.0 µM 96% | [3]; at 33.0 µM 89% | [3]; [16] 94% and 99% | [3]; at 50.0 µM 95.7% and 94.5% | [3]; at 100.0 µM 79% | [4]; at 3.7 µM 98% | [4]; [15] 90% and 99% | [4]; at 11.0 µM 97% | [4]; at 33.0 µM 93% | [4]; [16] 93% and 100% | [4]; at 50.0 µM 95% and 94.3% | [4]; at 100.0 µM 86% | [5]; at 1.2 µM 82% | [5]; at 3.7 µM 98% | [5]; at 11.0 µM 98% | [5]; at 33.0 µM 94% | [5]; at 100.0 µM 84% | [6]; [15] 98% | [6]; [16] 94% and 99% | [6]; at 50.0 µM 94.1% and 95.3% | [7]; [16] 74% and 99% | [7]; at 50.0 µM 77.9% and 89.7% | [8]; at 1.2 µM 80% | [8]; at 3.7 µM 98% | [8]; [15] 93% and 99% | [8]; at 11.0 µM 97% | [8]; at 33.0 µM 93% | [8]; [16] 91% and 99% | [8]; at 50.0 µM 94.4% and 91.3% | [8]; at 100.0 µM 80% | [9]; at 33.0 µM 86% | [9]; at 100.0 µM 85% | [10]; at 3.7 µM 87% | [10]; at 11.0 µM 73% | [10]; at 33.0 µM 92% | [10]; at 100.0 µM 86% | [11]; at 3.7 µM 91% | [11]; at 11.0 µM 83% | [11]; at 33.0 µM 93% | [11]; at 100.0 µM 85% | [12]; [15] 96% and 98% | [12]; [16] 90% and 99% | [12]; at 50.0 µM 93.4% and 92.8% | [13]; at 1.2 µM 94% | [13]; at 3.7 µM 98% | [13]; at 11.0 µM 97% | [13]; at 33.0 µM 90% | [13]; at 100.0 µM 83%

CN(C)CCNC(=O)c1cccc2nc3c(ccc4ccccc43)nc12
inactive: [1]; at 1.2 µM -3% | [1]; at 3.7 µM -2% | [1]; at 11.0 µM 2% | [1]; at 33.0 µM 17% | [2]; at 1.2 µM -3% | [2]; at 3.7 µM 1% | [2]; at 11.0 µM 15% | [3]; at 1.2 µM 3% | [3]; at 3.7 µM 26% | [3]; [15] 13% | [3]; at 11.0 µM 67% | [4]; at 1.2 µM -1% | [4]; at 3.7 µM 2% | [4]; [15] 5% | [4]; at 11.0 µM 10% | [4]; at 33.0 µM 25% | [4]; [16] 23% | [5]; at 1.2 µM -2% | [5]; at 3.7 µM 2% | [5]; at 11.0 µM 14% | [5]; at 33.0 µM 50% | [14]; at 1.2 µM -5% | [14]; at 3.7 µM -1% | [14]; at 11.0 µM -2% | [14]; at 33.0 µM 18% | [7]; [15] 4% | [7]; [16] 57% | [7]; at 50.0 µM 26.9% | [8]; at 1.2 µM 1% | [8]; at 3.7 µM 3% | [8]; [15] -40% | [8]; at 11.0 µM 5% | [8]; at 33.0 µM 24% | [8]; [16] 43% | [8]; at 50.0 µM 24.1% | [11]; at 1.2 µM -4% | [11]; at 3.7 µM -4% | [11]; at 11.0 µM 1% | [11]; at 33.0 µM 30% | [12]; [15] 7% | [13]; at 1.2 µM -2% | [13]; at 3.7 µM 2% | [13]; at 11.0 µM 11% | [13]; at 33.0 µM 61%
active: [1]; at 100.0 µM 85% | [2]; at 33.0 µM 75% | [2]; at 100.0 µM 96% | [3]; at 33.0 µM 91% | [3]; [16] 94% | [3]; at 50.0 µM 90% | [3]; at 100.0 µM 98% | [4]; at 50.0 µM 73.8% | [4]; at 100.0 µM 94% | [5]; at 100.0 µM 99% | [14]; at 100.0 µM 72% | [8]; at 100.0 µM 97% | [11]; at 100.0 µM 98% | [12]; [16] 92% | [12]; at 50.0 µM 90.2% | [13]; at 100.0 µM 99%

O=S(=O)(O)CC[S][Sn]([S]CCS(=O)(=O)O)([c]1ccccc1)[c]1ccccc1
inactive: [1]; at 1.2 µM -25% | [1]; at 3.7 µM 12% | [2]; at 1.2 µM -20% | [2]; at 3.7 µM -17% | [2]; at 11.0 µM -11% | [2]; at 33.0 µM -7% | [2]; at 100.0 µM -22% | [3]; at 1.2 µM -28% | [3]; at 3.7 µM 18% | [3]; [15] 22% | [4]; at 1.2 µM -21% | [4]; at 3.7 µM 11% | [4]; [15] 20% | [5]; at 1.2 µM -6% | [5]; at 3.7 µM 35% | [6]; [15] 3% | [7]; [15] 6% | [8]; at 1.2 µM -31% | [8]; at 3.7 µM 30% | [8]; [15] 46% | [9]; at 1.2 µM -34% | [9]; at 3.7 µM 8% | [10]; at 1.2 µM -35% | [10]; at 3.7 µM 11% | [11]; at 1.2 µM -12% | [11]; at 3.7 µM 32%
active: [1]; at 11.0 µM 80% | [1]; at 33.0 µM 95% | [1]; at 100.0 µM 98% | [3]; at 11.0 µM 90% | [3]; at 33.0 µM 97% | [3]; [16] 97% | [3]; at 50.0 µM 88.5% | [3]; at 100.0 µM 97% | [4]; at 11.0 µM 81% | [4]; at 33.0 µM 97% | [4]; [16] 99% | [4]; at 50.0 µM 89.8% | [4]; at 100.0 µM 98% | [5]; at 11.0 µM 91% | [5]; at 33.0 µM 97% | [5]; at 100.0 µM 97% | [6]; [16] 95% | [6]; at 50.0 µM 91% | [7]; [16] 91% | [7]; at 50.0 µM 88.5% | [8]; at 11.0 µM 87% | [8]; at 33.0 µM 96% | [8]; [16] 96% | [8]; at 50.0 µM 87.8% | [8]; at 100.0 µM 97% | [9]; at 11.0 µM 89% | [9]; at 33.0 µM 98% | [9]; at 100.0 µM 97% | [10]; at 11.0 µM 89% | [10]; at 33.0 µM 95% | [10]; at 100.0 µM 96% | [11]; at 11.0 µM 88% | [11]; at 33.0 µM 96% | [11]; at 100.0 µM 97%
